gsp antag – antagonizes gsp, the McCune-Albright syndrome mutation; AID 624288; gsp-mutant cells, cAMP HTRF, 30 min; 340,000 compounds, 0.4% hits; Potency, µM (titrated, usually from 76.9 µM), for inactives: top-dose activity change, negative = inhibition, most hits filed as inhibitors; calls by dose curve; cell line not stated here;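 further: intracellular cAMP measured with PDE inhibitor Ro 20-1724 present during compound exposure; potency means the concentration at half of the fitted maximal effect; on the % scale 0 is the no-effect control and ±100 the full control effect; nearly all actives have a fitted effect of over 65% in size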
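Cells in G418 medium, seeded 16-24 h, 37C; buffer exchange to DPBS + 1 mM CaCl2, 0.5 mM MgCl2, 0.05% BSA; cpds in DMSO + […] (300 uM stock), 30 min 37C; HTRF cAMP detection.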
pAkt inh – blocks phosphorylation of Akt; Neuro2A IGF-stimulated pAkt S473 HTRF, 20 min; stronger effect = lower value; activity change, % for hits at 50 µM; 360,000 compounds, 0.32% hits; AID 651550; in the data active means activity change below about -80%; inconclusive means mostly about -51% to -80%; further: on the % scale 0 is the no-effect control and ±100 the full control effect
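Neuro2A cells (4,500/well, DMEM with 0.5% FBS) were treated with compound at a single 50 µM final concentration, stimulated with 6 nM IGF for 20 min at 37 °C, and lysed. Phospho-Akt Ser473 was read by HTRF as 665/615 ratio ×10^4.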
RXFP1 agonist – activates the human relaxin receptor RXFP1; Q9HBX9; HEK293T-RXFP1 cAMP TR-FRET, 30 min; response scale: percent of porcine relaxin response, buffer zero; Potency, µM (top dose mostly 57.5 µM), for the others: at the top dose activation, usual class: activators; 370,000 compounds, 0.3% hits; AID 2676; active means well fitted activation curve with a large enough effect; inconclusive means small, poorly fitted or top-dose-only effect; further: potency means the concentration at half of the fitted maximal effect; on the % scale 0 is the no-effect control and ±100 the full control effect; nearly all actives have a fitted effect of over 60% in size
Target sequence (Q9HBX9 whole entry, looked up): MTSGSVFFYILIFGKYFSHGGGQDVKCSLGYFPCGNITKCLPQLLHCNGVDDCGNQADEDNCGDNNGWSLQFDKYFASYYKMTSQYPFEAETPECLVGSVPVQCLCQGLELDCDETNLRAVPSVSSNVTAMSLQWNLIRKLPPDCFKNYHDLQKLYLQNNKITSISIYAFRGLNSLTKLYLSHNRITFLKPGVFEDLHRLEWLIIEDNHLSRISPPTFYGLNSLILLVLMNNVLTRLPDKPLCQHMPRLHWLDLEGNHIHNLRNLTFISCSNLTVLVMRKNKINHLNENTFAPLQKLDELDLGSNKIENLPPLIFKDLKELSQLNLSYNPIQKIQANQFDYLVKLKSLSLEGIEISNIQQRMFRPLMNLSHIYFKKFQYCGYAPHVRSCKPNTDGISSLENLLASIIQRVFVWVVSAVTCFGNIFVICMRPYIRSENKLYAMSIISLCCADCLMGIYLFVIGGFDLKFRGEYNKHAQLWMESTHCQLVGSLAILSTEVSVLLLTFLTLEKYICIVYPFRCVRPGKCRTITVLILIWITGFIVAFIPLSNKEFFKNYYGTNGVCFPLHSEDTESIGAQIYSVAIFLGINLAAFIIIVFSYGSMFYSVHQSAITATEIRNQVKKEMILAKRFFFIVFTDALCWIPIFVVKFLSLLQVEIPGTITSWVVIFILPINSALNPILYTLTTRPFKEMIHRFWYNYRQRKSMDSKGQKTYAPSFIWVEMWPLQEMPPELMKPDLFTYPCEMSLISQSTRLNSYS
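HEK293T cells stably expressing RXFP1 were pretreated with the PDE4 inhibitor Ro 20174, exposed to compounds for 30 min at 37C, lysed, and cAMP was read by TR-FRET. Data normalized to buffer (basal) and 29 nM porcine relaxin (100%).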
ClpP mod – qHTS Assay for Activators of ClpP; ATP-dependent Clp protease proteolytic subunit (Bacillus subtilis (strain 168)), P80244; purified B. subtilis ClpP, FRET peptide cleavage, 20 min; Potency, µM (titrated, usually from 57.5 µM), without a hit: top-dose activity change, negative = active; 340,000 compounds, 1.9% hits; AID 651965, 2013; active means well fitted falling curve with a large enough effect; inconclusive means small, poorly fitted or top-dose-only effect; inactive means no such curve, though single readings can be large or run the other way; further: potency means the concentration at half of the fitted maximal effect; the source files actives as falling curves though it sought activators and does not explain the sign; nearly all actives have a fitted effect of over 65% in size
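FRET quenching reversal measured ClpP activation: 10 microg/mL B. subtilis ClpP at pH 8 with the FRET-FV decapeptide, read at 430 nm after 320 nm excitation. The 20-min minus 0-min signal was scaled between DMSO/no-enzyme wells and ADEP (5.8 microM final).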
RXFP1 antag – antagonists of human relaxin receptor RXFP1; 350,000 compounds, 0.59% hits; Q9HBX9; HEK293-RXFP1, relaxin-stimulated cAMP HTRF, 30 min; stronger effect = lower value; activity change, negative = inhibition, % at 57.5 µM; AID 1259400;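 active means activity change of -60% or lower, but not beyond a set lower limit; inconclusive means change between -60% and -40%, or beyond the set limit; inactive means change above -40%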; further: on the % scale 0 is the no-effect control and ±100 the full control effect
gsp ag – activates gsp, the McCune-Albright syndrome mutation. gsp mutant cells, cAMP HTRF, 30 min. Potency, µM (series often up to 76.9 µM), for the others: at the highest dose activation (cAMP increase), hits mostly activators. 340,000 compounds, 0.13% hits. AID 624287; active means well fitted activation curve with a large enough effect; inconclusive means small, poorly fitted or top-dose-only effect, or another doubt; inactive means no such curve, though single readings can be large or run the other way; cell line not stated here;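 further: phosphodiesterase inhibitor Ro 20-1724 added with compounds to block cAMP breakdown; potency means the concentration at half of the fitted maximal effect; nearly all actives have a fitted effect of over 60% in size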
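Cells in DMEM/10% FBS with G418 were pretreated with compounds in DMSO plus […] (300 uM stock) for 30 min at 37C. cAMP was measured by HTRF (cAMP-d2 plus anti-cAMP antibody-K) after 30 min at room temperature.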
Active calls of the source: *; i = inactive; ? = inconclusive; / = no result shown; ! = a repeat was not active; [ ] = another dose, or the depositor's remark. A selection: hits, their analogues and other compounds. The true share with any hit is near 2.7%.

SMILES	gsp antag	pAkt inh	RXFP1 agonist	ClpP mod	RXFP1 antag	gsp ag
O=C(CCc1ccc(S(=O)(=O)N2CCOCC2)cc1)Nc1nc(COc2ccccc2)cs1	28µM*	/	0%	-1%	0	0%
C=CCSC1=Nc2sccc2C2=NC(=O)CN12	15%	i	7%	-16%	-2	20µM*
COC(CNC(=O)c1ccc(-n2c(=S)[nH]c3ccccc3c2=O)cc1)OC	-13%	i	0%	/	-75*	11%[15.4 µM]
CC(C)NC(=O)Nc1ccc2c(c1)C(=O)N([C@H](C)CO)C[C@H](C)[C@@H](CN(C)S(=O)(=O)c1cn(C)cn1)O2	8%	i	/	0%	/	/
C[C@H]1CN([C@@H](C)CO)C(=O)c2cc(Br)cnc2O[C@H]1CN(C)C(=O)c1cnccn1	/	i	/	-1%	12	11µM*
Cc1ccc(C(=O)N2CCCC(C(=O)c3cc(F)ccc3F)C2)s1 (configuration not stated)	4%	i	4%	0%	1	4%
COc1cc(Br)cc(C2C3=C(CCCC3=O)N(c3ccc(F)cc3)C3=C2C(=O)CCC3)c1O	32µM*	i	0%	/	-6	?
O=C(CCS(=O)(=O)c1ccc(F)cc1)Nc1nccs1	/	i	/	-3%	4	-41%
CO[C@H]1C[C@@H]2CC[C@@H](C)[C@@](O)(O2)C(=O)C(=O)N2CCCC[C@H]2C(=O)O[C@H]([C@H](C)C[C@@H]2CC[C@@H](O)[C@H](OC)C2)CC(=O)[C@H](C)/C=C(\C)[C@@H](O)[C@@H](OC)C(=O)[C@H](C)C[C@H](C)/C=C/C=C/C=C/1C	/	/	/	-1%	/	/
Brc1cccc(-c2nc3c4ccccc4ccn3c2Cc2ccccc2)c1	/	i	/	-21%	/	/
CCOC(=O)c1nnn(CC(=O)N2N=C(c3cc(C)ccc3C)CC2c2ccc(OC)cc2)c1C(=O)OCC (configuration not stated)	-10%	i	0%	-14%	-9	8%
Cc1ccc(-c2n[nH]c(=S)n2Cc2ccccc2)cc1	-6%	i	0%	-26%	-26	19%
CN(Cc1ccccc1)c1ccc(C=O)cc1	/	/	/	-2%	/	/
Cc1ccc(CSc2nc3ccsc3c(=O)n2Cc2ccccn2)cc1	-17%	i	0%	-2%	3	-47%
O=C(NCCc1ccccn1)c1nc(Cn2cc(Br)cn2)no1	5%	i	5%	/	5	14%[15.4 µM]
NC(=O)c1ccsc1NC(=O)COC(=O)Cc1c[nH]c2ccccc12	-13%	i	0%	-4%	0	-18%
Cn1c(=O)n(C)c2cc(CNC(=O)[C@H]3O[C@@H](n4ccc(=O)[nH]c4=O)[C@H](O)[C@@H]3O)ccc21	/	i	/	-2%	/	/
CCOC(=O)C1=C(C)NC(C)=C(C(=O)OCCNC(=O)c2cccnc2)C1c1cccc([N+](=O)[O-])c1 (configuration not stated)	-17%	i	-1%	2%	/	-18%
Cc1ccc(NC(=O)CCC(=O)c2ccc(F)cc2)cc1Cl	6%	i	1%	25µM*	-12	-18%
CN(C)S(=O)(=O)c1cccc(NC(=O)c2ccc(COc3ccccc3)cc2)c1	32µM*	i	6%	/	-9	0%
CCOC(=O)C(C)Sc1nc(-c2cccs2)ccc1C#N (configuration not stated)	-6%	i	11%	13µM*	-13	?
CCCN1C(=O)c2ccccc2NC1c1cc(OC)c(OC)c(OC)c1 (configuration not stated)	-2%	i	0%	18µM*	14	-46%
COc1cc2c(cc1OC)C(COc1ccc3c(C)cc(=O)oc3c1)N(C(=O)Cc1ccc(F)cc1)CC2 (configuration not stated)	/	/	0%	0%	-9	/
N#Cc1c(-c2ccc(Br)cc2)cc(-c2cccnc2)nc1N	14%	i	3%	-3%	-13	1%[15.4 µM]
COc1ccc(-c2ccc(C(=O)Nc3ccc4c(c3)OCO4)c3occc23)c(C)c1	/	i	/	32µM*	/	/
SMILES	gsp antag	pAkt inh	RXFP1 agonist	ClpP mod	RXFP1 antag	gsp ag
O=C(Nc1ccc2c(c1)OCO2)C1CCCN(S(=O)(=O)c2cccs2)C1 (configuration not stated)	-6%[15.4 µM]	i	2%	-15%	-6	11%
Cc1ccc2oc(-c3cccc(NC(=O)c4cccc5c(Cl)cccc45)c3)nc2c1	/	/	0%	-19%	-13	/
CCn1c(SCc2ccccc2F)nc(=O)c2c(C(=O)OC)cc(C3CC3)nc21	/	/	0%	-13%	-102*	/
CC1CCN(C(=O)CSc2nc(N)c3c4c(sc3n2)CN(C)CC4)CC1	2%	i	12%	28µM*	-7	?
COc1cc(/C=C2\CC/C(=C\c3cc(OC)c(OC)c(OC)c3)C2=O)cc(OC)c1OC	-12%	i	1%	/	-2	-24%[15.4 µM]
CCN(CC)CCN1C(=O)c2ccccc2NC1c1ccc(C)cc1 (configuration not stated)	11%	i	4%	32µM*	17	?
CCc1ccc(NC2=NCC(c3ccccc3)S2)cc1 (configuration not stated)	?	i	-1%	/	-69*	-15%[15.4 µM]
CCOC(=O)c1c(-c2ccccc2)c[nH]c1C	4%	i	/	/	-88*	-1%
CC1CCN(CCNC(=O)c2ccc(Cn3c(SCc4ccccc4)nc4cccnc43)cc2)CC1	/	/	-1%	16µM*	-9	/
O=C(COC(=O)/C=C/c1cccs1)Nc1nc(-c2ccccc2)cs1	-2%	i	0%	/	-28	14%
Cn1cc(S(=O)(=O)N2CCCCCC2)cc1C(=O)Nc1ccccc1F	/	/	3%	0%	/	/
O=C(C[n+]1cccc(Br)c1)c1ccc2c(c1)CCCC2	/	/	/	0%	/	/
O=C(/C=C/c1cccc2ccccc12)c1ccncc1	7%	i	1%	-2%	-71*	-34%
COc1ccc(C2OC34CCCCC3C(C#N)(C#N)C2(C#N)C(=N)O4)cc1 (configuration not stated)	6%[15.4 µM]	i	2%	11µM*	5	0%
O=C(CSc1nnnn1C1CCCC1)Nc1ccc(F)cc1	11%	-110%*	0%	1%	-5	0%
CCC1Cc2c(nc(N)c3c(N)nc(N4CCCCC4)c(C#N)c23)O1 (configuration not stated)	-17%	i	16%	/	-2	13%[15.4 µM]
C=CCN(CC=C)Cc1c(C)[nH]c2ccc(C(=O)OCC)cc2c1=O	14%	i	0%	28µM*	-4	6%
COc1ccccc1C(=O)NCCN1CCC(n2c(=O)[nH]c3ccccc32)CC1	/	i	/	0%	/	/
Cc1cc(C)n2nc(SCC(=O)N3CCN(c4ccccc4)CC3)nc2n1	-1%	i	/	32µM*	-2	27%
O=P(Cc1ccccc1)(c1ccccc1)c1ccccc1	12%	i	1%	2%	/	10%
CCOc1ccc2c3c(c(=O)oc2c1OCC)CCCC3	-12%	i	3%	?	-1	13%
CCCCCc1nc2c(=O)n(C)c3ccccc3c2o1	-12%	i	0%	-15%	-8	-1%
O=S(=O)(Cc1ccccc1)N(O)c1ccccc1	6%	i	-2%	/	-1	1%[15.4 µM]

Screens from PubChem.
